Compound activity from PubChem.
pS6 MEF inh – mTORC1 pathway inhibition measured by phospho-rpS6; Tsc2-/- p53-/- MEF, phospho-rpS6 immunofluorescence/PI, 24 h; Potency, µM (doses to about 38.3 µM), for inactives: at the highest dose activity change, negative = inhibition, most hits filed as inhibitors; 44,000 compounds, 0.78% hits; AID 493208;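 further: potency means the concentration at half of the fitted maximal effect; plate controls were DMSO for no effect and rapamycin for full effect; nearly all actives have a fitted effect of over 50% in size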
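Readout is phospho-S6 Alexa 488 signal normalized to PI per well, reported as % active cells with thresholds set from rapamycin (7.5 nM) and DMSO controls. Cells: Tsc2-/-, p53-/- MEFs, 24 hrs compound at 37 C; PI cell number serves as viability.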
NTMT1 inh – NTMT1 methyltransferase inhibition; Q9BV86; NTMT1 MTase-Glo SAH luminescence, purified enzyme; Potency, µM (highest dose often 114 µM), without a hit: at the top dose activity change, negative = inhibition, most hits filed as inhibitors; 59,000 compounds, 2.5% hits;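 further: potency means the concentration at half of the fitted maximal effect; plate controls were DMSO vehicle for no effect and no enzyme for full effect; nearly all actives have a fitted effect of over 65% in size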
S16 F2sN tox – cytotoxicity in S16 Pmp22-F2sN Schwann cells; S16 Pmp22-F2sN Schwann cells viability, CellTiter-Glo, 24 h; Potency, µM (doses to about 57.5 µM), without a hit: at the top dose activity change, negative = cytotoxicity, actives largely listed as cytotoxic; 43,000 compounds, 0.48% hits; further: potency means the concentration at half of the fitted maximal effect; on the % scale 0 is the no-effect control and ±100 the full control effect; nearly all actives have a fitted effect of over 65% in size
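Seed 500-1,000 S16 Pmp22-F2sN cells per well in phenol-red-free DMEM with 10% heat-inactivated FBS; pin-add 23 nL compound; incubate 24 h at 37C; add CellTiter-Glo, wait 15 min protected from light; read luminescence.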
SKOV3 invasion – ovarian cancer metastasis inhibition, 3D TME model | SKOV3ip1-GFP adhesion/invasion on 3D omental model, fluorescence | Potency, µM (titrated, usually from 45.8 µM), without a hit: at the top dose activity change, negative = inhibition, most hits filed as inhibitors | 46,000 compounds, 0.1% hits | AID 1963576;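 further: potency means the concentration at half of the fitted maximal effect; plate controls were DMSO wells for no effect and tomatine positive control wells for full effect; nearly all actives have a fitted effect of over 65% in size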
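A 3D layer of primary human omental fibroblasts, mesothelial cells, fibronectin and collagen I, grown 48 hr, received SKOV3ip1-GFP cells in serum-free medium plus compounds at 0.36-46 umol/L. After 2 hr RT and 16 hr 37 C, fixed adherent GFP cells were counted; normalized to DMSO and tomatine.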
GALC G270D act – raises human GALC G270D mutant activity in cells. P54803. 145M-Twi-hGALC-G270D cells (Twitcher mouse brain line with human GALC G270D), HMU-beta-Gal fluorescence, 48 h. Potency, µM (titrated, usually from 57.5 µM), most hits filed as activators. 45,000 compounds, 0.1% hits; further: potency means the concentration at half of the fitted maximal effect; 0% is about no effect; nearly all actives have a fitted effect of over 65% in size
Target sequence (P54803 whole entry G286D): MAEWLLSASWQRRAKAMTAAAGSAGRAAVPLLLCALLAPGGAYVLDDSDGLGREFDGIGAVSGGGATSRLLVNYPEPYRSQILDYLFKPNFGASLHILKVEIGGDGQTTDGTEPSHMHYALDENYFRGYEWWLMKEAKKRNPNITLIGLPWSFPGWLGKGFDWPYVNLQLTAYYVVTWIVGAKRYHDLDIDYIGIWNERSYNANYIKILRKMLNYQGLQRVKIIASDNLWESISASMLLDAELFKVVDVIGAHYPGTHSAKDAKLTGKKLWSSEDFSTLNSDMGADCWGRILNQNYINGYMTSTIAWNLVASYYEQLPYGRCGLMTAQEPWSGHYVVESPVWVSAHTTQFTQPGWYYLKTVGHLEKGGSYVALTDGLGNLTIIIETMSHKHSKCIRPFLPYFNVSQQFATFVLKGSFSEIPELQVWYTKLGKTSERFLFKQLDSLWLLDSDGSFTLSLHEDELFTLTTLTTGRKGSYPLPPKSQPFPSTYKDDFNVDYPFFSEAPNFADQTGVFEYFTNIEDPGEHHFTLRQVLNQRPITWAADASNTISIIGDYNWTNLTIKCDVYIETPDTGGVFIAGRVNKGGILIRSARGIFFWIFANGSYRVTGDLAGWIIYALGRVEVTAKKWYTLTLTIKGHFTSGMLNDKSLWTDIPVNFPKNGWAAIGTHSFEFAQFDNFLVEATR
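Live 145M-Twi cells (Twitcher mouse brain-derived, GALC-null) stably expressing human GALC-G270D, with a wild-type GALC line, were compound-treated. Residual GALC activity was then read as fluorescence from 0.1 mM final HMU-β-gal at pH 5.2; higher signal means activation.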
PMP22 txn prim – modulates PMP22 transcription in S16 Schwann cells; S16 Pmp22-F2sN Schwann cells, FLuc/NLuc coincidence luminescence, 24 h; 43,000 compounds, 2% hits; AID 1508649; Potency, µM (doses to about 57.5 µM), without a hit: at the highest dose activity change, negative = inhibition, most hits filed as inhibitors; active means clear falling dose curves in both reporters; inconclusive means both reporters move, but less clearly or upward; inactive means either reporter flat; the % is the NLuc reporter signal; further: potency means the concentration at half of the fitted maximal effect; on the % scale 0 is the no-effect control and ±100 the full control effect
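S16(c9) Schwann cells with FLuc/NLuc coincidence reporter in the Pmp22 3' UTR; compounds pin-transferred, 24 h at 37C. Dual-luciferase read: FLuc first, then NLuc after Stop&Glo, each 10 min at room temperature.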
NLuc saturating – inhibits NanoLuc at saturating substrate, PMP22 counter-screen; shares compounds with PMP22 txn prim; Secreted NLuc enzyme (filtered S16 cell medium), Nano-Glo luminescence; 690 compounds, 4% hits; Potency, µM (doses to about 57.5 µM), inactives show at the top dose activity change, negative = inhibition, actives largely listed as inhibitors; further: potency means the concentration at half of the fitted maximal effect; on the % scale 0 is the no-effect control and ±100 the full control effect
NLuc Km ctr – counter-screen for PMP22 expression modulators: NanoLuc inhibition at Km; shares compounds with PMP22 txn prim; secreted NLuc enzyme, coelenterazine luminescence, Km conditions; Potency, µM (titrated, usually from 57.5 µM), for the others: at the top dose activity change, negative = inhibition, hits mostly inhibitors; 690 compounds, 5% hits; further: potency means the concentration at half of the fitted maximal effect; on the % scale 0 is the no-effect control and ±100 the full control effect
FLuc ctr PMP22 – counter-screen for PMP22 expression modulators: firefly luciferase inhibition; shares compounds with PMP22 txn prim; purified P. pyralis FLuc, luminescence, 10 min; Potency, µM (doses to about 57.5 µM), for the others: at the highest dose activity, negative = inhibition, usual class: inhibitors; 690 tested, under 10 active; AID 1508640; further: % of control where 0% means no effect
S16 viab conf – confirmation of cytotoxicity in S16 Pmp22-F2sN Schwann cells (luciferase reporters placed in the Pmp22 gene); shares compounds with PMP22 txn prim; S16 Schwann cells viability, CellTiter-Glo ATP luminescence, 24 h; Potency, µM (series often up to 57.5 µM), for the others: at the highest dose activity change, negative = viability loss, usual class: cytotoxic; 690 compounds, 7% hits; AID 1508641; further: potency means the concentration at half of the fitted maximal effect; on the % scale 0 is the no-effect control and ±100 the full control effect
PMP22 txn cnf – PMP22 transcription modulation, confirmatory; shares compounds with PMP22 txn prim; S16 Schwann cells Pmp22-F2sN, dual luciferase, 24 h; Potency, µM (top dose mostly 57.5 µM), inactives show at the highest dose activity change, negative = inhibition, hits mostly inhibitors; 690 compounds, 22% hits; AID 1508646; active means clear falling dose curves in both reporters; inconclusive means both reporters move, but less clearly or upward; inactive means either reporter flat; the % is the FLuc reporter signal; further: potency means the concentration at half of the fitted maximal effect
PMP22 HiBiT cnf – confirmation of modulators of rat PMP22 protein expression; 95 tested, under 10 active; shares compounds with PMP22 txn prim; S16 Schwann cells Pmp22-HiBiT, luminescence, 48 h; Potency, µM (doses to about 27.9 µM), inactives show at the highest dose activity change, negative = inhibition, hits mostly inhibitors; AID 1508647
Target sequence (P25094 whole entry, looked up): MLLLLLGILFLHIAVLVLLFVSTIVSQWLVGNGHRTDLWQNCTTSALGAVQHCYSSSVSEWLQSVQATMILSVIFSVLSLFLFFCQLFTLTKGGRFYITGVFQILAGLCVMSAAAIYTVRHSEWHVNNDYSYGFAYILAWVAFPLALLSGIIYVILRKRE
* marks the source's active call; other numbers are inactive results; i = inactive; ? = inconclusive; . = not tested or not shown; [ ] = dose if it differs, or a comment. Sampled rows, rich in hits. Any-hit rate of the full collection: about 3.6%. Unless noted, the call rests on the fitted dose curve; in most records, active means well fitted curve in the direction sought with a large enough effect; inconclusive means small, poorly fitted or top-dose-only effect, or another doubt; inactive means no such curve, though single readings can be large; an effect the other way counts as inactive or inconclusive.

SMILES	pS6 MEF inh	NTMT1 inh	S16 F2sN tox	SKOV3 invasion	GALC G270D act	PMP22 txn prim	NLuc saturating	NLuc Km ctr	FLuc ctr PMP22	S16 viab conf	PMP22 txn cnf	others
NC(=O)NS(=O)(=O)c1ccc(Cl)cc1	.	29.0%[57.5 µM]	.	.	i	.	.	.	.	.	.
COc1cccc(NC(=O)N(Cc2cn(C)c3ccccc23)C2CCCCC2)c1	-2.2%	-15.6%	?	-2.0%	i	10µM*	?	?	-2.5%	2.2%	?
COc1ccc(OCc2ccc(-c3nc(C#N)c(N4CCC(C)CC4)o3)o2)cc1	-1.7%	-0.4%	-2.5%	-3.6%	i	6.7µM*	-9.7%	0.0%	-0.2%	8.4%	-3.1%
Cc1ccc(OCC(=O)Nc2ccc3[nH]c(=O)sc3c2)cc1	-9.7%	-6.1%	15.0%	6.5%	i	15µM*	-13.3%	-13.9%	-16.2%	19.9%	?
CN1CC[C@@H](c2c(O)cc(O)c3c(=O)cc(-c4ccc(C(F)(F)F)cc4Cl)oc23)[C@@H]1CO	.	0.5%[57.5 µM]	.	.	.	.	.	.	.	.	.
O=C(NCCc1csc(-c2ccc(F)cc2)n1)c1c(F)cccc1Cl	-8.2%	0.6%	5.4%	-4.3%	i	?	?	?	?	-8.9%	28.6%
CCOC(=O)c1c(C)c(-c2ccccc2)n(CC(=O)Nc2cc(C)ccc2OC)c1C	-0.1%	5.2%	-2.5%	-6.5%	i	9.46µM*	-4.3%	3.6%	-3.7%	-8.7%	?
CC(C)(Cc1nc(-c2ccc(O)cn2)no1)C(=O)NC1=C(C(=O)O)CCCC1	.	4.3%[57.5 µM]	.	.	.	.	.	.	.	.	.
COc1cccc(N2CCN(C(=O)c3ccc(CS(=O)c4cccc(Cl)c4)o3)CC2)c1 (stereo not given)	?	-16.2%	-14.0%	i	i	5.04µM*	?	?	1.2%	-8.4%	?
O=C(c1ccc(CS(=O)c2ccccc2Cl)o1)N1CCN(c2cccc(C(F)(F)F)c2)CC1 (stereo not given)	?	14.6%	-25.7%	-3.3%	i	11.9µM*	-14.3%	?	-1.1%	-38.6%	?	PMP22 HiBiT cnf=?
COc1ccc2nc(NC(=O)c3nc(SCc4cccc(C)c4)ncc3Cl)sc2c1	3.5%	9.4%	3.7%	i	i	10µM*	-8.7%	4.6%	5.4%	?	?
O=C(Cn1ncc2c([nH]c3ccccc32)c1=O)Nc1cccc(C(F)(F)F)c1	0.8%	-18.7%	-19.7%	-1.4%	i	20µM*	-8.1%	4.0%	5.6%	-10.0%	-56.0%
O=C(CSc1nc2c([nH]c3ccccc32)c(=O)n1-c1ccc(Cl)cc1)NC1CCCCC1	-0.5%	-3.1%	?	6.8%	i	12.6µM*	-4.2%	12.4%	-4.4%	?	17.2µM*
COc1ccc(OC)c(NC(=O)Cn2c(=O)c3cccn3c3ccccc32)c1	9.3%	?	-2.4%	13.7%	i	?	?	?	0.8%	-8.1%	-31.8%
C=C(C)[C@@H]1CC[C@]2(C)CC[C@]3(C)[C@H](CC[C@@H]4[C@@]5(C)CC[C@H](O)C(C)(C)[C@H]5CC[C@]43C)[C@@H]12	.	15.6%[57.5 µM]	.	-3.1%	.	.	.	.	.	.	.
COc1ccc(-c2nc(S(=O)(=O)c3ccc(Cl)cc3)c(NCc3ccccc3)o2)cc1	-1.4%	-9.0%	?	7.2%	i	?	.	.	.	.	.
O=c1c2sc3ccccc3c2n(Cc2ccccc2)c(=O)n1Cc1ccccc1	?	4.1%	?	2.5%	i	-8.1%	.	.	.	.	.
O=C(Nc1ccc(Br)cc1F)N1CC=C(c2c[nH]c3ccccc23)CC1	-0.1%	?	-10.1%	i	i	?	-12.6%	?	-11.8%	10.0%	-17.4%
COc1cccc(NS(=O)(=O)c2cc(-c3cnc(C4CC4)o3)ccc2C)c1	-9.7%	-22.1%	?	i	i	8.53µM*	?	15.3µM*	6.8%	-6.7%	2.89µM*
Cc1ccccc1S(=O)(=O)Cc1ccc(C(=O)N2CCN(c3cccc(Cl)c3)CC2)o1	?	10.3%	?	-1.6%	i	11.9µM*	?	-20.0%	9.6%	-12.8%	9.74µM*	PMP22 HiBiT cnf=?
Cc1cccc(Nc2c3c(nc4nncn24)CCC3)c1C	1.9%	13.1%	-1.6%	-20.8%	i	?	?	8.8%	-5.9%	3.1%	?	PMP22 HiBiT cnf=2.5%
O=S(=O)(NCc1ccc(F)cc1)c1ccc(N2CCCCS2(=O)=O)cc1	-29.7%	-0.4%	?	-5.1%	i	11.9µM*	-1.9%	-3.4%	-1.2%	-7.2%	2.5%
CCC(O)(C(=O)OCc1ccccc1NC(=O)CCC(=O)O)C(C)O (stereo not given)	.	9.6%[29.8 µM]	.	.	.	.	.	.	.	.	.
C[C@@H]1C(=O)O[C@H]2[C@@H](O)C34[C@H]5C[C@@H](C(C)(C)C)C36[C@@H](OC(=O)[C@@H]6O)O[C@@]4(C(=O)O5)[C@@]12O (stereo not given in full)	.	-4.0%[57.5 µM]	.	.	.	.	.	.	.	.	.
CCOC(=O)c1ccc(N2C(=O)c3n[nH]c(-c4ccco4)c3C2c2ccc(O)c(OCC)c2)cc1 (stereo not given)	?	2.2%	?	-1.7%	i	?	.	.	.	.	.
